The list is not random: actives were taken first. Their share in the collection is about 3.4%.
Mcl1-Noxa inh: Mcl-1/Noxa interaction inhibition | Q07820 | TR-FRET Mcl-1/Noxa peptide binding, 2 h | inhibition, % at 21.7 µM | 1.5% of 220,000 active | AID 1022;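 active means compounds that cut the protein-peptide binding signal by more than 50% relative to plate controls in a single-dose test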;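 further: His-tagged Mcl-1 with rhodamine Noxa BH3 peptide and terbium anti-His antibody; 0% = Mcl-1 plus Noxa peptide wells and 100% = peptide-only wells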
Target sequence (Q07820 whole entry, looked up): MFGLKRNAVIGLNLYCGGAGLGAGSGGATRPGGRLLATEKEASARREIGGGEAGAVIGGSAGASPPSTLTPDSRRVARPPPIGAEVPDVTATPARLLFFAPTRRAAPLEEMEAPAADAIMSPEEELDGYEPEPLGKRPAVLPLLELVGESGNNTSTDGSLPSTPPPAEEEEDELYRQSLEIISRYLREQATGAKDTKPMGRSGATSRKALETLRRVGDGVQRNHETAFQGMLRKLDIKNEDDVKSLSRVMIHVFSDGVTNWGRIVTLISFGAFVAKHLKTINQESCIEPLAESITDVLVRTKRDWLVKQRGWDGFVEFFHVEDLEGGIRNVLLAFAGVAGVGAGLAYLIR
Bim-Mcl-1: inhibitors of Bim-Mcl-1 interaction, human. inhibition, % at 10 µM. 0.1% of 190,000 active. Q07820. Bead-based flow cytometry, Bim peptide-Mcl-1 binding; in the data active means inhibition above about 40%;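 further: 0% = no compound tracer wells and 100% = peptide blocker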
Mcl1 Bid PPI: Mcl-1/Bid interaction inhibition. Q07820. TR-FRET Mcl-1/Bid-Dy647 peptide binding, 1536-well. inhibition, % at 21.7 µM. 0.97% of 220,000 active. AID 1021;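 active means compounds that cut the binding signal by more than half at the single screening dose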;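 further: His-tagged Mcl-1 with europium anti-His antibody binding Bid BH3 peptide; 0% = Mcl-1 plus peptide wells and 100% = peptide-only wells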
14-3-3 Bad PPI: disrupts binding of bovine 14-3-3 zeta to phospho-Bad peptide; P63103; TR-FRET 14-3-3zeta/Dy647-pBad peptide displacement, 1 h; inhibition, % at 21.7 µM; AID 781; 0.71% of 220,000 active;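 active means inhibition above about 70%, limit read from the data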;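 further: 0% = full 14-3-3 plus peptide FRET controls and 100% = background without 14-3-3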
Target sequence (P63103 whole entry, looked up): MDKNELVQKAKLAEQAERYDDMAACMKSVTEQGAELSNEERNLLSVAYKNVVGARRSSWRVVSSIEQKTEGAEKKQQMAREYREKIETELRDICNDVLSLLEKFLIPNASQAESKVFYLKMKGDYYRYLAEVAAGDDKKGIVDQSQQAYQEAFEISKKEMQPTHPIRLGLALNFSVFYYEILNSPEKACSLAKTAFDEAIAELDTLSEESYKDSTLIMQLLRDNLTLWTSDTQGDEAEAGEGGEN
eIF4E 4G PPI: eIF4E/eIF4G interaction inhibition in translation initiation; P63073+Q04637; 0.37% of 220,000 active; AID 782; inhibition, % at 21.7 µM; TR-FRET eIF4E-eIF4GI(517-606) binding, 2 h;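 further: 0% = full FRET control wells and 100% = background wells lacking eIF4GI fragment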
p47phox inh: blocks human p47phox regulatory protein of NADPH oxidases; AID 1274; P14598; p47phox/p22phox peptide binding, fluorescence polarization, 2 h; 0.53% of 220,000 active; inhibition, % at 24.7 µM;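 further: 0% = p47phox with labelled peptide and 100% = labelled peptide alone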
* marks the source's active call; other numbers are inactive results; / = not tested or not shown; + = active, no number; [ ] = dose if it differs, or a comment.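 How the source made its calls, unless noted: active means inhibition above about 30% (limit read from the data); inactive means the rest.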

SMILES | Mcl1-Noxa inh | Bim-Mcl-1 | Mcl1 Bid PPI | 14-3-3 Bad PPI | eIF4E 4G PPI | p47phox inh
CSc1c(CC(=O)Nc2ccccc2Cl)n(Cc2ccccc2)c2ccccc12 | / | -2 | -22 | 12 | 4 | -10
CSCCCNC(=S)N1CCc2ccccc2C1 | 11 | 0 | -49 | -23 | 0 | 6
COc1ccc(N2CCN(C(=O)CSc3nnc(-c4cc5ccccc5cc4O)n3C)CC2)cc1 | 18 | -2 | -63 | -19 | 3 | -13
Cn1c(SCC(=O)N2CCOCC2)nnc1-c1cccc(NC(=O)c2ccccc2)c1 | 2 | 1 | -1 | 12 | 0 | -14
O=C1C(C2=NC(C(=O)O)C3C(=O)N(c4ccc(Cl)cc4)C(=O)C23)=C(O)c2ccccc21 (stereo not given) | 63* | -1 | -21 | -4 | 2 | -3
Cc1ccc(-c2nnn3c2nc(Cl)c2ccccc23)cc1 | 10 | -7 | -5 | 91* | -3 | -7
Cc1noc(C)c1CN1C(=O)NC(Cc2ccccc2)(Cc2ccccc2)C1=O | 14 | 40* | 4 | -8 | -13 | 0
CC(C)Oc1ccc(OCCCN2CCCCCC2)cc1 | -5 | -3 | 54* | 59 | -5 | -3
CCOC1=C/C(=C/c2c(N)n3nc(-c4ccccc4)sc3nc2=O)C=CC1=O | 89* | -1 | -33 | 11 | 12 | -95
CC(=O)OCCCNc1cc(Sc2nc3ccccc3s2)c2nonc2c1[N+](=O)[O-] | 64* | 4 | -67 | 1 | -44 | -19
O=C(CN1C(=O)C2C3CCC(C3)C2C1=O)N1CCN(Cc2ccccc2)CC1 (stereo not given) | 10 | 0 | -12 | 5 | -2 | -3
Oc1ccc(NC(=S)N=Nc2c(O)[nH]c3ccc(Br)cc23)cc1 | 57* | 3 | -22 | -24 | -4 | -4
CCOC(=O)C1=C(O)CSC1=Nc1ccc(Cl)cc1 | -6 | -1 | 16 | 1 | -2 | +
C=CCc1ccccc1OCCNCCCOC | 18 | 0 | 84* | 30 | 0 | -8
COc1ccc(OC)c(Nc2nc(-c3cccs3)cs2)c1 | 29 | -4 | -72 | -20 | -4 | -12
O=C(O)c1ccc(NC(=O)c2cccc(N3C(=O)C4C5CCC(C5)C4C3=O)c2)cc1 (stereo not given) | 8 | -5 | 10 | -1 | 2 | 4
O=C(CN1CCOCC1)n1c2ccccc2c2ccccc21 | -2 | -5 | -16 | 75* | 0 | -11
COC(=O)c1c(C)[nH]c(C)c1-c1ccccc1 | 4 | -4 | -21 | 81*[fluorescence artefact?] | -3 | -13
COc1ccccc1-n1c(=O)c(C#N)c(-c2ccc([N+](=O)[O-])cc2)c2cc(C(=O)c3ccccc3O)cnc21 | -6 | / | -25 | 4 | -9 | -34
CCOc1ccccc1CNc1ccc(O)cc1 | 72* | 7 | -26 | -7 | 3 | -13
Cc1nc(/N=C(\N)N(C)C)[nH]c(=O)c1C | 8 | / | -51 | 1 | -6 | -7
Cc1cc(/C=C2/C(=N)N3C(=NC2=O)SN=C3S(C)(=O)=O)c(C)n1-c1ccccc1F | 14 | 0 | -1 | -16 | 31* | -21
CCN(C(=O)c1ccc(NC(C)=O)cc1)c1ccccc1 | -2 | 0 | -24 | 6 | -3 | 55*
O=C(Nc1ccccc1CC[N+](=O)[O-])N1CCN(c2ccccc2)CC1 | -13 | 1 | -23 | -22 | 4 | 2
Cc1ccccc1NC(=O)c1snc2c(=O)[nH]cnc12 | 15 | 1 | -30 | -19 | 1 | -4
SMILES | Mcl1-Noxa inh | Bim-Mcl-1 | Mcl1 Bid PPI | 14-3-3 Bad PPI | eIF4E 4G PPI | p47phox inh
CCS(=O)(=O)N1CCN(c2ccc(C(=O)NC3C4CC5CC(C4)CC3C5)cc2[N+](=O)[O-])CC1 (stereo not given) | 1 | -1 | 55* | 3 | 3 | -1
Cc1ccc(C2=Nc3ccc(Br)cc3C(c3ccncc3)=NN2)cc1 | 8 | 1 | -9 | -10 | 3 | 0
C=C1c2cc3c(cc2NC(=S)N1Cc1ccccc1)OCO3 | 17 | / | -106 | 1 | -1 | -4
NS(=O)(=O)c1ccc(CNC(=S)Nc2ccc(F)c(Cl)c2)cc1 | 8 | -5 | -43 | -21 | 0 | -7
CSc1cccc(NC(=S)N(Cc2ccc(C)cc2)Cc2cccnc2)c1 | 6 | 2 | -19 | -13 | 87* | -13
COc1cc2c(C)nc(C)c(C#N)c2cc1OC | 21 | -1 | 28 | 78* | 15 | -4
COc1cc2c(cc1OC)CN(C(=O)c1ccc(S(=O)(=O)N3CCCCC3)cc1)CC2 | -2 | -23 | -30 | 14 | 23 | 49*
COC(=O)C1=C(C(=O)OC)C(c2ccccc2O)c2sc(=O)[nH]c2S1 (stereo not given) | 56* | 7 | -9 | -5 | -1 | -8
COc1ccc(-c2ccc3c(N)c(C(=O)NC(C)C)sc3n2)cc1OC | 19 | / | -29 | -1 | -5 | -22
C#CCOCCOCCOCCNc1nc(N2CCN(C(=O)[C@H]([C@@H](C)CC)n3cc([C@@H](N)CC(C)C)nn3)CC2)nc(N2CCN(C(=O)[C@H](Cc3cc4ccccc4[nH]3)n3cc([C@@H](N)Cc4ccc(O)cc4)nn3)CC2)n1 | 28 | 20 | 3 | 13 | 0 | 53*
CCN1C(=O)N/C(=C/c2ccc(C)o2)C1=O | 25 | -5 | -81 | -4 | 20 | 1
COc1cc(/C=C2\SC(=O)N(Cc3ccc(Cl)cc3)C2=O)cc([N+](=O)[O-])c1O | 92* | 0 | 90* | 96* | 61* | -5
O=C(Nc1ccc(S(=O)(=O)Nc2ncccn2)cc1)c1ccc(N2CCCC2=O)cc1 | 15 | / | -72 | 0 | -3 | -28
CCOc1ccccc1/C=N/NC(=O)CNC(=O)c1cccs1 | 3 | -1 | 0 | 4 | 0 | 9
O=C(O)CCCCCN1C(=O)/C(=C\c2ccc(-c3ccc(Cl)cc3)o2)SC1=S | 105* | / | 90* | 71* | 24 | 16
CCC(=O)N(Cc1ccco1)c1nc(-c2ccc(OC)cc2)cs1 | 16 | 1 | 4 | 2 | 3 | 3
Cc1cccc(C(=O)OCC(=O)NCCCc2ccccc2)c1 | 3 | -1 | -23 | -2 | 5 | 1
Cc1ccccc1SCCNC(=O)CCc1ccccc1 | 24 | -2 | 3 | 5 | -6 | -3
CCOC(=O)c1[nH]c(CO)c(C(=O)OCC)c1C | -7 | / | -17 | -2 | 2 | -5
CCOC(=O)C1(Cc2ccccc2C)CCCN(C(=O)CCc2cccnc2)C1 (stereo not given) | 5 | -4 | -8 | 3 | -2 | -12
CC(OC(=O)c1ccc2c(c1)C(=O)N(Cc1ccncc1)C2=O)C(=O)Nc1cccc(Cl)c1Cl (stereo not given) | 1 | -6 | 64* | 39 | 9 | -1
Cc1ccc(-n2cccc2/C=C2\C(=N)N3N=C(C(C)C)SC3=NC2=O)cc1 | 11 | -1 | -32 | -6 | 0 | -39
O=C1C2C3C=CC(C2C(=O)N1c1ccccc1O)C1C2C(=O)N(c4ccccc4O)C(=O)C2C31 (stereo not given) | -3 | -1 | -18 | -16 | 1 | -4
C/C(N)=C(/C#N)C(=O)CSc1cc(Cl)ccc1Cl | 10 | -5 | -3 | -12 | 8 | -4

Screening data from PubChem BioAssay.
